The whole screen tested about 5,500 compounds, of which about 2,000 (36%) were called active. Roughly 18% stayed inconclusive and do not appear here. The list shows a part of the results. Values without a mark were called inactive. Cut-off read from the data, not from the text of the source: active = normalized growth mostly below about 0.91 (no sharp cut-off); inconclusive = no clear call, values can overlap the other calls; inactive = mostly above about 0.92.
Experiment: chemical genetic growth profiling, strain panel (AID 1159580);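 note: tested at 20 µM; growth read once vehicle control cultures reached saturation at 30 °C; 1 = growth at the plate median or of vehicle wells; lower values mean less growth of the strain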
Conditions: S. cerevisiae deletion strains, growth OD

CN(C)[C@@H]1C(=O)C(C(=O)NCN2CCCC2)=C(O)[C@@]2(O)C(=O)C3=C(O)c4c(O)cccc4[C@@](C)(O)[C@H]3C[C@@H]12
normalized growth (locus YAL021C, strain ccr4, active compounds read low): 0.935 | normalized growth (locus YAL026C, strain drs2, active compounds read low): 0.976 | normalized growth (locus YAL030W, strain snc1, active compounds read low): 0.994 | normalized growth (locus YBL061C, strain skt5, active compounds read low): 0.999 | normalized growth (locus YBR009C, strain hhf1, active compounds read low): 0.965 | normalized growth (locus YBR023C, strain chs3, active compounds read low): 0.992 | normalized growth (locus YBR171W, strain sec66, active compounds read low): 1.02 | normalized growth (locus YBR231C, strain swc5, active compounds read low): 0.974 | normalized growth (locus YBR279W, strain paf1, active compounds read low): 1 | normalized growth (locus YCL011C, strain gbp2, active compounds read low): 0.94 | normalized growth (locus YCL016C, strain dcc1, active compounds read low): 0.997 | normalized growth (locus YCL061C, strain MRC1, active compounds read low): 0.997 | normalized growth (locus YCL069W, strain vba3, active compounds read low): 1.02 | normalized growth (locus YCR088W, strain abp1, active compounds read low): 1.01 | normalized growth (locus YDL005C, strain med2, active compounds read low): 1.04 | normalized growth (locus YDL040C, strain nat1, active compounds read low): 1.02 | normalized growth (locus YDR001C, strain nth1, active compounds read low): 1.01 | normalized growth (locus YDR069C, strain doa4, active compounds read low): 0.942 | normalized growth (locus YDR137W, strain rgp1, active compounds read low): 0.922 | normalized growth (locus YDR159W, strain sac3, active compounds read low): 1.04 | normalized growth (locus YDR195W, strain ref2): 1.11 | normalized growth (locus YDR297W, strain sur2, active compounds read low): 0.985 | normalized growth (locus YDR334W, strain swr1, active compounds read low): 0.994 | normalized growth (locus YDR335W, strain msn5, active compounds read low): 1 | normalized growth (locus YDR392W, strain spt3, active compounds read low): 0.908 | normalized growth (locus YEL003W, strain gim4, active compounds read low): 0.732 (active) | normalized growth (locus YEL037C, strain rad23, active compounds read low): 1 | normalized growth (locus YEL061C, strain CIN8 (second series), active compounds read low): 1.01 | normalized growth (locus YER015W, strain faa2, active compounds read low): 0.99 | normalized growth (locus YER016W, strain bim1, active compounds read low): 1.02 | normalized growth (locus YER111C, strain swi4, active compounds read low): 1.01 | normalized growth (locus YER155C, strain BEM2 (second series), active compounds read low): 0.926 | normalized growth (locus YFR010W, strain ubp6, active compounds read low): 0.985 | normalized growth (locus YGL167C, strain pmr1, active compounds read low): 1 | normalized growth (locus YGL173C, strain kem1, active compounds read low): 1.01 | normalized growth (locus YGL227W, strain vid30, active compounds read low): 1.03 | normalized growth (locus YGL240W, strain doc1, active compounds read low): 0.987 | normalized growth (locus YGL253W, strain hxk2, active compounds read low): 1.01 | normalized growth (locus YHR013C, strain ard1, active compounds read low): 1 | normalized growth (locus YHR027C, strain rpn1, active compounds read low): 0.995 | normalized growth (locus YHR030C, strain SLT2, active compounds read low): 1.03 | normalized growth (locus YHR079C, strain IRE1, active compounds read low): 1.01 | normalized growth (locus YHR142W, strain chs7, active compounds read low): 1 | normalized growth (locus YJL092W, strain hpr5, active compounds read low): 1.01 | normalized growth (locus YJL095W, strain BCK1 (second series), active compounds read low): 0.994 | normalized growth (locus YJL095W, strain BCK1, active compounds read low): 0.992 | normalized growth (locus YJL115W, strain asf1, active compounds read low): 1.01 | normalized growth (locus YJL129C, strain trk1, active compounds read low): 1.03 | normalized growth (locus YJL154C, strain vps35, active compounds read low): 1.02 | normalized growth (locus YJL164C, strain tpk1, active compounds read low): 0.937 | normalized growth (locus YJL166W, strain qcr8, active compounds read low): 0.944 | normalized growth (locus YJL187C, strain SWE1, active compounds read low): 0.994 | normalized growth (locus YJR066W, strain TOR1, active compounds read low): 0.965 | normalized growth (locus YKL160W, strain elf1, active compounds read low): 1 | normalized growth (locus YKR026C, strain gcn3, active compounds read low): 1 | normalized growth (locus YKR091W, strain srl3, active compounds read low): 1.02 | normalized growth (locus YLL001W, strain dnm1, active compounds read low): 1.02 | normalized growth (locus YLL026W, active compounds read low): 1 | normalized growth (locus YLL041C, strain sdh2, active compounds read low): 1.01 | normalized growth (locus YLR027C, strain aat2, active compounds read low): 0.984 | normalized growth (locus YLR113W, strain HOG1, active compounds read low): 0.959 | normalized growth (locus YLR221C, strain rsa3, active compounds read low): 0.907 (active) | normalized growth (locus YLR258W, strain gsy2, active compounds read low): 0.967 | normalized growth (locus YLR262C, strain YPT6 (second series), active compounds read low): 0.945 | normalized growth (locus YLR320W, strain mms22, active compounds read low): 0.97 | normalized growth (locus YLR342W, strain FKS1, active compounds read low): 1 | normalized growth (locus YLR357W, strain rsc2, active compounds read low): 0.787 (active) | normalized growth (locus YLR370C, strain arc18, active compounds read low): 1 | normalized growth (locus YLR384C, strain iki3, active compounds read low): 1.01 | normalized growth (locus YML120C, strain ndi1, active compounds read low): 0.936 | normalized growth (locus YMR058W, strain fet3, active compounds read low): 0.879 (active) | normalized growth (locus YMR125W, strain sto1, active compounds read low): 1.03 | normalized growth (locus YMR129W, active compounds read low): 1.01 | normalized growth (locus YMR205C, strain PFK2, active compounds read low): 1.01 | normalized growth (locus YMR231W, strain pep5, active compounds read low): 1.01 | normalized growth (locus YNL071W, strain lat1, active compounds read low): 0.942 | normalized growth (locus YNL183C, strain NPR1, active compounds read low): 0.946 | normalized growth (locus YNL209W, strain ssb2, active compounds read low): 0.993 | normalized growth (locus YNL248C, strain rpa49, active compounds read low): 0.796 (active) | normalized growth (locus YNL322C, strain KRE1 (second series), active compounds read low): 1 | normalized growth (locus YNR049C, strain mso1, active compounds read low): 1.01 | normalized growth (locus YOR001W, strain rrp6, active compounds read low): 0.89 (active) | normalized growth (locus YOR070C, strain gyp1, active compounds read low): 1 | normalized growth (locus YOR080W, strain dia2, active compounds read low): 1.01 | normalized growth (locus YOR083W, strain WHI5, active compounds read low): 0.978 | normalized growth (locus YOR106W, strain vam3, active compounds read low): 0.849 (active) | normalized growth (locus YOR231W, strain MKK1, active compounds read low): 1.03 | normalized growth (locus YOR265W, strain rbl2, active compounds read low): 1 | normalized growth (locus YOR270C, strain vph1, active compounds read low): 0.977 | normalized growth (locus YOR290C, strain snf2, active compounds read low): 0.991 | normalized growth (locus YPL051W, strain arl3, active compounds read low): 0.949 | normalized growth (locus YPL078C, strain atp4, active compounds read low): 1 | normalized growth (locus YPL106C, strain sse1, active compounds read low): 0.95 | normalized growth (locus YPL240C, strain hsp82, active compounds read low): 1.02 | normalized growth (locus YPL256C, strain CLN2, active compounds read low): 1.01
